According to PubChem BioAssay (NCI):
The panel holds about 83,000 compounds, 20% with a hit somewhere; the sample as a whole holds those more often.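 The test compound was applied at a single concentration to cells in 96-well plates for 48 hours, and percent growth was recorded.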 The source made the active and inactive calls. Rule for the calls: active = growth percent below 10; inactive = the rest.

What was measured:
Assay in all cases: NCI-60 one-dose screen, 48 h (100 = growth as untreated, 0 = no growth, -100 = all killed)
Settings in all cases: 10 µM unless noted
DU-145 prostate = system: DU-145 prostate
K-562 leukemia = system: K-562 leukemia
MALME-3M melanoma = system: MALME-3M melanoma
MDA-MB-231 breast = system: MDA-MB-231 breast
RXF 393 renal = system: RXF 393 renal
SF-268 CNS = system: SF-268 CNS
SF-295 CNS = system: SF-295 CNS
SF-539 CNS = system: SF-539 CNS
UACC-257 melanoma = system: UACC-257 melanoma
M14 melanoma = system: M14 melanoma

Measured: growth

COc1cc(-c2csc(NC(=O)c3cc(F)cc(C(F)(F)F)c3)n2)cc(OC)c1OC
inactive: DU-145 prostate 14.6% | MALME-3M melanoma 40.3% | MDA-MB-231 breast 56.5% | RXF 393 renal 11.8% | SF-268 CNS 42.4% | SF-295 CNS 38.1% | SF-539 CNS 26.8% | UACC-257 melanoma 58.6% | M14 melanoma 23.6%
active: K-562 leukemia 8.12%

O=C(NO)c1ccc(-n2nc(-c3ccccc3)c3ccccc32)cc1
inactive: DU-145 prostate 38.4% | K-562 leukemia 37.8% | MALME-3M melanoma 57% | MDA-MB-231 breast 40.3% | RXF 393 renal 36.5% | SF-268 CNS 54.7% | SF-295 CNS 80.9% | SF-539 CNS 49.3% | UACC-257 melanoma 78.5% | M14 melanoma 57.2%

CCOC(=O)CSc1nc2ccccc2c(=O)n1Cc1ccc(S(N)(=O)=O)cc1
inactive: DU-145 prostate 113% | K-562 leukemia 97.1% | MALME-3M melanoma 105% | MDA-MB-231 breast 101% | RXF 393 renal 98.4% | SF-268 CNS 99.2% | SF-295 CNS 99.4% | SF-539 CNS 97.7% | UACC-257 melanoma 101% | M14 melanoma 97%

NC(=O)Nc1ccc(-n2cnc3cc(-c4ccc(O)cc4)ccc32)cc1
inactive: DU-145 prostate 107% | K-562 leukemia 89.3% | MALME-3M melanoma 98.4% | MDA-MB-231 breast 107% | RXF 393 renal 123% | SF-268 CNS 96.3% | SF-295 CNS 97.4% | SF-539 CNS 67.2% | UACC-257 melanoma 112% | M14 melanoma 91.6%

c1ccc(-c2cn3c(ccc4ccccc43)n2)cc1
inactive: DU-145 prostate 87.8% | K-562 leukemia 20.8% | MALME-3M melanoma 80.7% | MDA-MB-231 breast 55.8% | RXF 393 renal 86% | SF-268 CNS 74.7% | SF-295 CNS 60.2% | SF-539 CNS 62.6% | UACC-257 melanoma 78.9% | M14 melanoma 32.2%

C#CCNC(=O)[C@]1(C)CC[C@]2(C)CC[C@@H]3C(=CC[C@H]4[C@@]3(C)CC[C@H]3C(C)(C)C(=O)CC[C@]43C)[C@@H]2C1
inactive: DU-145 prostate 98.8% | K-562 leukemia 63.7% | MALME-3M melanoma 114% | MDA-MB-231 breast 98% | RXF 393 renal 116% | SF-268 CNS 95.7% | SF-295 CNS 107% | SF-539 CNS 102% | UACC-257 melanoma 98.7% | M14 melanoma 95.8%

CCc1ccc(CNc2ccc(N3CCOCC3)c(C(=O)O)c2)cc1
inactive: DU-145 prostate 105% | K-562 leukemia 111% | MALME-3M melanoma 101% | MDA-MB-231 breast 114% | RXF 393 renal 121% | SF-268 CNS 95.6% | SF-295 CNS 103% | SF-539 CNS 100% | UACC-257 melanoma 106% | M14 melanoma 99.7%

O=S(=O)(NCCCNc1nccc(-c2c(-c3cccc(O)c3)nc3occn23)n1)c1ccc(Cl)cc1
inactive: DU-145 prostate 95.4% | K-562 leukemia 55.6% | MALME-3M melanoma 10.7% | MDA-MB-231 breast 61.8% | RXF 393 renal 77.9% | SF-268 CNS 87.4% | SF-295 CNS 116% | SF-539 CNS 108% | UACC-257 melanoma 12.7% | M14 melanoma 24.3%

c1ccc2c(-c3c[nH]c4ccccc34)c3c(cc2c1)[nH]c1ccccc13
inactive: DU-145 prostate 93.7% | K-562 leukemia 25.1% | MALME-3M melanoma 78.9% | MDA-MB-231 breast 71.6% | RXF 393 renal 33.5% | SF-268 CNS 66.7% | SF-295 CNS 85.4% | SF-539 CNS 59% | UACC-257 melanoma 77.6% | M14 melanoma 39.2%

COc1cc(/C=N/NC(=O)c2cnn3c2NC(c2ccccc2)C3)ccc1OCc1ccccc1 (stereo not given)
inactive: SF-268 CNS 19.6% | UACC-257 melanoma 18.5% | M14 melanoma 14.8%
active: DU-145 prostate 6.15% | K-562 leukemia 3.64% | MALME-3M melanoma -20.5% | MDA-MB-231 breast 5.81% | RXF 393 renal -4.25% | SF-295 CNS -48.3% | SF-539 CNS -52.6%

[O-][n+]1c(Cl)cc(Cl)c2ccccc21
inactive: DU-145 prostate 113% | K-562 leukemia 85.2% | MALME-3M melanoma 107% | MDA-MB-231 breast 100% | RXF 393 renal 153% | SF-268 CNS 96.7% | SF-295 CNS 103% | SF-539 CNS 125% | UACC-257 melanoma 102% | M14 melanoma 100%

CCN1C(=O)/C(=C/C(=O)OC)S/C1=N\NC(=O)c1cc2ccc1/C=C\c1ccc(cc1)/C=C\2
inactive: DU-145 prostate 108% | K-562 leukemia 54.2% | MALME-3M melanoma 91.9% | MDA-MB-231 breast 96.1% | RXF 393 renal 101% | SF-268 CNS 97.8% | SF-295 CNS 96.9% | SF-539 CNS 90.2% | UACC-257 melanoma 92.7% | M14 melanoma 87.1%

N#C/C(=C\c1ccc(C(F)(F)F)cc1)c1cc2ccccc2[nH]1
inactive: DU-145 prostate 105% | K-562 leukemia 90.3% | MALME-3M melanoma 103% | MDA-MB-231 breast 92.7% | RXF 393 renal 113% | SF-268 CNS 99.4% | SF-295 CNS 99.8% | SF-539 CNS 107% | UACC-257 melanoma 104% | M14 melanoma 108%

COc1cc(CC(=O)c2ccc(O)c(OC)c2)ccc1O
inactive: DU-145 prostate 108% | K-562 leukemia 89.1% | MALME-3M melanoma 107% | MDA-MB-231 breast 88.6% | RXF 393 renal 102% | SF-268 CNS 102% | SF-295 CNS 98.9% | SF-539 CNS 103% | UACC-257 melanoma 80.1% | M14 melanoma 102%

CC1(C)CC(=O)C2=C(C1)N(c1ccc(F)cc1F)C(N)=C(C#N)C2c1cc(Br)ccc1F (stereo not given)
inactive: DU-145 prostate 95.4% | K-562 leukemia 87.6% | MALME-3M melanoma 99% | MDA-MB-231 breast 96.4% | RXF 393 renal 103% | SF-268 CNS 103% | SF-295 CNS 105% | SF-539 CNS 87.8% | UACC-257 melanoma 101% | M14 melanoma 85.1%

CCNC(=O)Oc1ccc(/C(=C(\C)c2ccccc2)c2ccc(OCCN3CCCCC3)cc2)cc1
inactive: DU-145 prostate 84.1% | MALME-3M melanoma 46.6% | MDA-MB-231 breast 70.7% | RXF 393 renal 59.3% | SF-268 CNS 68.1% | SF-295 CNS 29.7% | SF-539 CNS 24.3%
active: K-562 leukemia 6.5% | UACC-257 melanoma -26.4% | M14 melanoma -2.47%

CC(=O)N1c2ccccc2NC2=C(C(=O)NC2(C)C)C1c1ccco1 (stereo not given)
inactive: DU-145 prostate 100% | K-562 leukemia 77.1% | MALME-3M melanoma 80.5% | MDA-MB-231 breast 96.4% | RXF 393 renal 58% | SF-268 CNS 77.2% | SF-295 CNS 96.6% | SF-539 CNS 94.6% | UACC-257 melanoma 75.1% | M14 melanoma 68.6%

COC(=O)C1=C(C(=O)ON)C2C=CC1(C(Cc1ccccc1)Nc1ccccc1)O2 (stereo not given)
active: K-562 leukemia -1.55% | MALME-3M melanoma -74%
inactive: DU-145 prostate 73.9% | MDA-MB-231 breast 103% | RXF 393 renal 92.1% | SF-268 CNS 95% | SF-295 CNS 103% | SF-539 CNS 90% | UACC-257 melanoma 87.8% | M14 melanoma 76.3%

CCN(CC)c1ccc(/C=N/NC(=O)CSc2nc3ccccc3c(=O)n2Cc2ccc(S(N)(=O)=O)cc2)c(O)c1
inactive: DU-145 prostate 37.8% | MALME-3M melanoma 31.3% | MDA-MB-231 breast 25.3% | RXF 393 renal 42.6% | SF-268 CNS 18.6% | SF-295 CNS 20.3% | SF-539 CNS 27.9% | UACC-257 melanoma 13%
active: K-562 leukemia 6.12% | M14 melanoma 4.26%

c1ccc2c(-c3nccs3)c[nH]c2c1
inactive: DU-145 prostate 107% | K-562 leukemia 99.2% | MALME-3M melanoma 99.1% | MDA-MB-231 breast 92.6% | RXF 393 renal 95% | SF-268 CNS 96.7% | SF-295 CNS 101% | SF-539 CNS 96.4% | UACC-257 melanoma 111% | M14 melanoma 99.1%

CN(C)c1ccc(C2C(C#N)=C(/N=C/c3ccccc3)Oc3c2ccc2ccccc32)cc1 (stereo not given)
inactive: DU-145 prostate 87.8% | K-562 leukemia 17.1% | MALME-3M melanoma 77.8% | MDA-MB-231 breast 58.1% | RXF 393 renal 75.9% | SF-268 CNS 66.5% | SF-295 CNS 49.5% | SF-539 CNS 68.6% | UACC-257 melanoma 82.7% | M14 melanoma 59.4%

Cc1cc2nc3c4ccc(Br)cc4n(CCN(C)C)c3nc2cc1C
inactive: MDA-MB-231 breast 15.2% | RXF 393 renal 16.4% | SF-268 CNS 31% | SF-295 CNS 14.8% | SF-539 CNS 17.2% | UACC-257 melanoma 18% | M14 melanoma 14.8%
active: DU-145 prostate 3.18% | K-562 leukemia 4.08% | MALME-3M melanoma 0.769%

COc1ccc2c(c1)C(=O)CC(c1ccccc1OC)O2 (stereo not given)
inactive: DU-145 prostate 103% | K-562 leukemia 101% | MALME-3M melanoma 102% | MDA-MB-231 breast 86.8% | RXF 393 renal 106% | SF-268 CNS 96.6% | SF-295 CNS 101% | SF-539 CNS 96.6% | UACC-257 melanoma 101% | M14 melanoma 106%

Cc1ccc(CNc2c3ccccc3nc3cc(NC(=O)CCN4CCCC4)ccc23)cc1
active: DU-145 prostate -67.9% | K-562 leukemia -30.3% | MALME-3M melanoma -94% | MDA-MB-231 breast -7.47% | RXF 393 renal 1.55% | M14 melanoma -88%
inactive: SF-268 CNS 15.1% | SF-295 CNS 36.7% | SF-539 CNS 16.7% | UACC-257 melanoma 24.1%

O=C(CCN1CCCC1)Nc1ccc2c(NCCCCc3ccccc3)c3ccccc3nc2c1
active: DU-145 prostate -61.8% | K-562 leukemia -31.2% | MALME-3M melanoma -88.7% | MDA-MB-231 breast -74.9% | RXF 393 renal 7.61% | SF-268 CNS -73.2% | SF-539 CNS -70.3% | UACC-257 melanoma -60.8% | M14 melanoma -72.6%
inactive: SF-295 CNS 43.4%

CC1(C)CC[C@]2(C(=O)O)CC[C@]3(C)C(=CC[C@@H]4[C@@]5(C)Cc6c([nH]c7ccccc67)C(C)(C)[C@@H]5CC[C@]43C)[C@@H]2C1
inactive: DU-145 prostate 49.5% | K-562 leukemia 28.8% | MALME-3M melanoma 115% | MDA-MB-231 breast 65.5% | RXF 393 renal 67.2% | SF-268 CNS 54% | SF-295 CNS 36.7% | SF-539 CNS 36.2% | UACC-257 melanoma 88.5% | M14 melanoma 76.4%

N/C(=N\C(N)=N\c1nc2ccccc2s1)c1cccc(Cl)c1
inactive: DU-145 prostate 89.6% | K-562 leukemia 72.8% | MALME-3M melanoma 102% | MDA-MB-231 breast 73.7% | RXF 393 renal 115% | SF-268 CNS 83.6% | SF-295 CNS 12% | SF-539 CNS 99.2% | UACC-257 melanoma 113% | M14 melanoma 96.1%
